Assay [1] in a line: Cell Viability - Jurkat (AID 426;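 active = dose-dependent loss of cell ATP signal giving a full or clear fitted curve, ranked by lower potency value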;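 also: potency is read from the fitted curve at half-maximal effect; cells exposed to compound for 40 hours at 37 °C before ATP read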). The settings on record: qHTS. The method in brief:
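Cytotoxicity was scored as loss of cellular ATP, measured by luciferase-based luminescence, in Jurkat clone E6-1 cells after 40 h compound treatment; tamoxifen and doxorubicin served as positive controls.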

Assay [2] is described as follows: Cell Viability - HepG2 (AID 433; calls by dose curve;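 also: potency is read from the fitted curve at half-maximal effect; cells exposed to compound for 40 hours; potency for ATP loss meaning cytotoxicity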). The settings on record: qHTS. The procedure, abridged: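 HepG2 hepatocellular carcinoma cells (1500/well) were treated with compounds for 40 h at 37 °C in complete medium; intracellular ATP was read by CellTiter-Glo luminescence. Data were normalized to DMSO and 100 uM tamoxifen, and AC50 came from Hill fits.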
(Quantitative high-throughput screening tests each substance at several concentrations.)

Assay [3] can be described thus: MultiTox-Fluor Cytotoxicity Assay - LYMP1-002 - Dead Cells (AID 960).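 Also: 0% = DMSO and 100% = tetraoctylammonium bromide; nearly all actives have a fitted effect of over 60% in size.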 The note with it: LYMP1-002 lymphoblastoid cells, dead-cell protease fluorescence; series mostly up to 46.1 µM. The procedure, abridged: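 Concentration-dependent increases in membrane-leaked protease activity are quantified in LYMP1-002 cells after 16 hr treatment; values are normalized against DMSO and tetraoctylammonium bromide (15 uM) controls and AC50 derived by Hill modeling.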

Assay [4] in a line: Cell Viability - LYMP2-024 (AID 988).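 Also: cells exposed to compound for 24 hr at 37 °C; plate controls were DMSO only for no effect and 92 µM tetraoctylammonium bromide for full effect; nearly all actives have a fitted effect of over 60% in size.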 The settings on record: LYMP2-024 lymphoblastoid cell viability; series mostly up to 92.2 µM. The procedure, abridged:
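Cells at 2500 per well received compound for 24 hr after a 5 hr settling period. Viability was scored by CellTiter-Glo luminescence, with AC50 from Hill fits.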

Assay [5] in a line: qHTS assay for small molecule antagonists of peroxisome proliferator-activated receptor delta signaling (AID 588535; active = well fitted inhibition curve with a large enough effect in the signal ratio, with a control signal flat, not every such curve was filed as active; the % refers to the signal ratio;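 as to max response: cells co-treated with a PPAR-delta agonist as stimulator during compound exposure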). The note with it: HEK293T PPARd-UAS-bla, beta-lactamase FRET ratio, 18 h; 460 nm channel. The method in brief: (§1)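 Compounds tested in titration on PPAR-delta-UAS-bla HEK293T cells grown in charcoal/dextran-stripped serum (2%); beta-lactamase activity read via CCF4 emission at 460 and 530 nm.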

Assay [6] addresses Peroxisome proliferator-activated receptor gamma (Homo sapiens) (UniProt P37231). The experiment in a line: qHTS assay for small molecule agonists of peroxisome proliferator-activated receptor gamma signaling (AID 588536; active = well fitted curve in the direction sought with a large enough effect in the signal ratio, with a control signal flat, not every such curve was filed as active; the % refers to the signal ratio;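 also: 0% = DMSO basal wells and 100% = rosiglitazone at 2 µM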). The settings on record: HEK293 PPARg-UAS-bla, beta-lactamase ratio, 16 h, percent of rosiglitazone response, DMSO as zero; series mostly up to 76.7 µM. The procedure, abridged:
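Using GeneBLAzer HEK293 cells, response was quantified by CCF4 fluorescence and normalized between basal DMSO (0%) and rosiglitazone 2 uM (100%); curves yielded half-maximal stimulation concentration and efficacy.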

For assay [7] the target is unchanged. Briefly: qHTS assay for small molecule antagonists of peroxisome proliferator-activated receptor gamma signaling (AID 588537; active = well fitted inhibition curve with a large enough effect in the signal ratio, with a control signal flat, not every such curve was filed as active; the % refers to the signal ratio;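 also: reporter cells co-stimulated with 50 nM rosiglitazone agonist during compound treatment; % of control where 0% means no effect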). The note with it: HEK293 PPARg-UAS-bla, beta-lactamase ratio, antagonist mode; series mostly up to 76.8 µM. The method in brief: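 HEK293 cells, PPAR-gamma-UAS-bla, 3000/well. Pre-incubation 6-6.5 h, 37 C. Compound titration with rosiglitazone 50 nM final, 16 h. CCF4 dye, 2 h RT, dual-emission fluorescence.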

In assay [8] the target is Vitamin D3 receptor (Homo sapiens) (UniProt P11473). Briefly: qHTS assay for small molecule agonists of vitamin D receptor signaling (AID 588543; calls by dose curve;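 also: 0% = DMSO basal and 100% = reference agonist control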). The note with it: HEK293T VDR-UAS-bla, beta-lactamase ratio, 16 h; series mostly up to 76.8 µM. The procedure, abridged: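 GeneBLAzer VDR-UAS-bla HEK293T cells in 2% charcoal-stripped FBS medium were dosed with compound titrations for 16 h at 37 °C; CCF4 β-lactamase readout (405 nm ex, 460/530 nm em). EC50 and efficacy from Hill fits, normalized to 50 nM calcitriol (100%) and DMSO (0%).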

Assay [9] in a line: qHTS assay for small molecule agonists of the antioxidant response element (ARE) signaling pathway (AID 651741; active = well fitted activation curve with a large enough effect in the signal ratio; the % refers to the signal ratio; also: % of control where 0% means no effect). The note with it: HepG2 ARE-bla reporter, beta-lactamase FRET ratio, 16 h; series mostly up to 96 µM. The procedure, abridged:
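Beta-lactamase reporter expression driven by the antioxidant response element in HepG2 cells was detected by fluorescence with LiveBLAzer B/G FRET substrate (2 h, room temperature) following 16 h compound treatment at 37 C.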

A short description of assay [10]: qHTS assay for small molecule activators of the nuclear factor-kappa B (NF-kB) signaling pathway (AID 651749; active = well fitted activation curve with a large enough effect in the signal ratio; the % refers to the signal ratio; also: % of control where 0% means no effect). The settings on record: NF-kB-bla ME-180 cells, beta-lactamase FRET ratio, 16 h; stronger effect = higher value. The method in brief: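 Beta-lactamase reporter expression, controlled by NF-kB response elements in ME-180 cells, was quantified fluorometrically via FRET disruption; cells at 2,000/well had been incubated with 23 nL test compound for 16 hr.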

Assay [11] can be described thus: qHTS assay for small molecule disruptors of the mitochondrial membrane potential - 5 hr assay (AID 651755; calls by dose curve; also: % is scaled to controls: 0 for no effect and ±100 for the full control effect; nearly all actives have a fitted effect of over 40% in size). The settings on record: JC-1-type ratio dye; series mostly up to 92.2 µM. The method in brief:
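Seed HepG2 overnight, add compound, incubate 5 hr at 37C and 5% CO2, stain 30 min with Mito-MPS, then measure monomer (490/535 nm) and aggregate (540/590 nm) fluorescence.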

Assay [12] addresses Tumor necrosis factor (Homo sapiens) (UniProt P01375). Briefly: qHTS assay to identify small molecules that stimulate Tumor Necrosis Factor-alpha (TNF-alpha) secretion (AID 651757; active = well fitted curve in the direction sought with a large enough effect in the signal ratio; the % refers to the signal ratio; also: 0% is about no effect). The note with it: Human cells, HTRF 665/615 ratio; series mostly up to 92.2 µM. The method in brief: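 Using 3000 THP-1 cells per well, compounds and controls were applied for 17 hrs at 37 C. Detection followed with two labeled anti-TNF-alpha antibodies (cryptate donor, XL665 acceptor) for 3 hr at room temperature, measured by TR-FRET.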

The target of assay [13] is Nuclear receptor ROR-gamma (Homo sapiens) (UniProt P51449). Briefly: qHTS assay for small molecule antagonists of the retinoid-related orphan receptor gamma (ROR-gamma) signaling pathway (AID 651802).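 Also: luciferase reporter luminescence driven by ROR response element; % is scaled to controls: 0 for no effect and ±100 for the full control effect; nearly all actives have a fitted effect of over 60% in size.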 The settings on record: ROR-gamma antagonist cell reporter assay; series mostly up to 92.2 µM. The procedure, abridged: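 Doxycycline-induced reporter activity in engineered CHO cells (TET-inducible ROR, RORE-LUC) was measured by luminescence after 16hr compound exposure at 37C.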

Assay [14] has as its target Mitogen-activated protein kinase 10 (Mus musculus) (UniProt Q61831). The experiment in a line: JNK3 AlphaScreen Assay (AID 530; active = well fitted curve in either direction with a large enough effect, not every such curve was filed as active;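 also: kinase came from lysate of stimulated human HepG2 cells; signal reports phosphorylation of biotinylated GST-cJun 1-79 at Ser73 with 10 µM ATP; % is scaled to controls: 0 for no effect and ±100 for the full control effect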). The settings on record: JNK3 lysate, c-Jun phosphorylation; series mostly up to 57.1 µM. The method in brief:
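Biotinylated GST-cJun(1-79) served as substrate for JNK3 in HepG2 lysates stimulated with IL-1beta and TNF-alpha. ATP was 10 uM final, pH 7.6. Ser73 phosphorylation was quantified by AlphaScreen (680 nm excitation).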

A short description of assay [15]: Cell Viability - NIH 3T3 (AID 541).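 Also: cells exposed to compound for 40 hours; plate controls were DMSO alone for no effect and tamoxifen positive control for full effect; nearly all actives have a fitted effect of over 25% in size.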 The note with it: NIH 3T3 cell viability, qHTS; activity change, negative = cytotoxicity: at 92.2 µM (top of the series). The procedure, abridged: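 In this cytotoxicity screen, acute toxicity is scored as an ATP drop measured by CellTiter-Glo in NIH 3T3 fibroblasts following a 40 hr, 37 °C incubation with compound.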
The target in assay [16] is Estrogen receptor (Homo sapiens) (UniProt P03372). Briefly: qHTS assay for small molecule antagonists of estrogen receptor alpha signaling (AID 588513; active = well fitted curve in the direction sought with a large enough effect in the signal ratio, with a control signal flat, not every such curve was filed as active; the % refers to the signal ratio; also: % is scaled to controls: 0 for no effect and ±100 for the full control effect). The settings on record: ER-alpha-UAS-bla HEK293, beta-lactamase ratio, antagonist mode; series mostly up to 76.9 µM. The procedure, abridged: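 ER-alpha-UAS-bla GripTite HEK 293 cells in medium with 2% charcoal/dextran-treated FBS were preincubated 4 h at 37 C, dosed with compound (1:2 titration), stimulated with 0.5nM 17-beta-estradiol for 18 h, then read by CCF4 beta-lactamase fluorescence.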

Assay [17] concerns the target Bile acid receptor (Homo sapiens) (UniProt Q96RI1). The experiment in a line: qHTS assay for small molecule agonists of farnesoid X receptor signaling (AID 588527; calls by dose curve;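 also: 0% = vehicle basal and 100% = reference agonist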). The note with it: HEK293T FXR-UAS-bla, beta-lactamase ratio, 16 h; stronger effect = higher value. The procedure, abridged: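 Quantitative HTS used FXR-UAS-bla HEK293T cells with 16 h compound incubation at 37 C. EC50 values came from concentration-response curves normalized to chenodeoxycholic acid.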

Assay [18] addresses Peroxisome proliferator-activated receptor delta (Homo sapiens) (UniProt Q03181). Briefly: qHTS assay for small molecule antagonists of peroxisome proliferator-activated receptor delta signaling (AID 588535).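 As to max response: cells co-treated with a PPAR-delta agonist as stimulator during compound exposure.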 The settings on record: HEK293T PPARd-UAS-bla, beta-lactamase FRET ratio, 18 h; series mostly up to 76.7 µM. The method in brief:
as §1

The target in assay [19] is Glucocorticoid receptor (Homo sapiens) (UniProt P04150). The experiment in a line: qHTS assay for small molecule agonists of glucocorticoid receptor signaling (AID 588532; active = well fitted curve in the direction sought with a large enough effect in the signal ratio, with a control signal flat; the % refers to the signal ratio;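 also: 100% = dexamethasone at 0.1 µM and 0% = DMSO only wells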). The note with it: HeLa MMTV-bla, beta-lactamase ratio, agonist, 18 h; stronger effect = higher value; percent of dexamethasone control, DMSO zero. The method in brief: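 Stimulation of a glucocorticoid response element-driven beta-lactamase gene was measured in HeLa cells. Responses were scaled between DMSO basal and 0.1 uM dexamethasone, then fitted for half-maximal stimulation.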

Assay [20] has the same target. Briefly: qHTS assay for small molecule antagonists of glucocorticoid receptor signaling (AID 588533; active = well fitted inhibition curve with a large enough effect in the signal ratio, with a control signal flat, not every such curve was filed as active; the % refers to the signal ratio;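 also: cells stimulated with 2 nM dexamethasone as agonist; % is scaled to controls: 0 for no effect and ±100 for the full control effect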). The settings on record: HeLa MMTV-bla, GRE beta-lactamase ratio, antagonist mode, 18 h; series mostly up to 76.8 µM. The procedure, abridged: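 Antagonist-mode qHTS: compound titrations added to GRE-bla HeLa cells, then dexamethasone 2 nM final; 18 h, 37 C. CCF4 FRET fluorescence normalized to dexamethasone and DMSO; IC50 from Hill fit.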

Where “and” joins values, the source holds several entries; their conditions need not be identical. Equal entries are not always repeated. Results filed as inconclusive are left out. Calls of active or inactive are those of the source. Unless noted, calls follow the shape of the dose curve; as a rule, active = well fitted curve in the direction sought with a large enough effect; inconclusive = small, poorly fitted or top-dose-only effect, or another doubt; inactive = no such curve, though single readings can be large; an effect the other way counts as inactive or inconclusive.

Vitamin D3 receptor (Homo sapiens), sequence (P11473 whole entry, looked up): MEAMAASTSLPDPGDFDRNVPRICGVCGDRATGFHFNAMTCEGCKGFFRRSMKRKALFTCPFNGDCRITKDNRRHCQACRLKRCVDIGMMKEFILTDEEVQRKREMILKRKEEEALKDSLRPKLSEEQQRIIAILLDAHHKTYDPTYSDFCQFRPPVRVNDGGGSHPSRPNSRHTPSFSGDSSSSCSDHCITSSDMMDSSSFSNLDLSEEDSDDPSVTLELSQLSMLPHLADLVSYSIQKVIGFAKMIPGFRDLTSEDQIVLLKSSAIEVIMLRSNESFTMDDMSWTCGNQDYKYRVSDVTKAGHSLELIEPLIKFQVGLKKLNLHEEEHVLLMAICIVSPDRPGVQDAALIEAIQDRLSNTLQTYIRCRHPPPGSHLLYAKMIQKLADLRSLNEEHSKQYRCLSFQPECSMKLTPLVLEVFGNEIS
Peroxisome proliferator-activated receptor delta (Homo sapiens), sequence (Q03181 whole entry, looked up): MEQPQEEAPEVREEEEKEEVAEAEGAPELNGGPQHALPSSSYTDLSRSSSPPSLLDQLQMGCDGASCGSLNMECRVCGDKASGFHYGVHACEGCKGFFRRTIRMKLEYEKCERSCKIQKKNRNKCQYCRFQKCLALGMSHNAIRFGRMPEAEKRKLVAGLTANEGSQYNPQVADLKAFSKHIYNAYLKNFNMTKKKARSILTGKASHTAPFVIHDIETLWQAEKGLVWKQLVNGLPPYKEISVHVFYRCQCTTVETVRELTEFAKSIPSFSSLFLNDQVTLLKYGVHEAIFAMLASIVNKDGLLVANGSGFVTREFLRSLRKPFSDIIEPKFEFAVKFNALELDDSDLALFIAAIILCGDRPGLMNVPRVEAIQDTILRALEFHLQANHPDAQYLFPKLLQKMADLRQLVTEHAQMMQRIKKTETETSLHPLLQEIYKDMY
Glucocorticoid receptor (Homo sapiens), sequence (P04150 whole entry, looked up): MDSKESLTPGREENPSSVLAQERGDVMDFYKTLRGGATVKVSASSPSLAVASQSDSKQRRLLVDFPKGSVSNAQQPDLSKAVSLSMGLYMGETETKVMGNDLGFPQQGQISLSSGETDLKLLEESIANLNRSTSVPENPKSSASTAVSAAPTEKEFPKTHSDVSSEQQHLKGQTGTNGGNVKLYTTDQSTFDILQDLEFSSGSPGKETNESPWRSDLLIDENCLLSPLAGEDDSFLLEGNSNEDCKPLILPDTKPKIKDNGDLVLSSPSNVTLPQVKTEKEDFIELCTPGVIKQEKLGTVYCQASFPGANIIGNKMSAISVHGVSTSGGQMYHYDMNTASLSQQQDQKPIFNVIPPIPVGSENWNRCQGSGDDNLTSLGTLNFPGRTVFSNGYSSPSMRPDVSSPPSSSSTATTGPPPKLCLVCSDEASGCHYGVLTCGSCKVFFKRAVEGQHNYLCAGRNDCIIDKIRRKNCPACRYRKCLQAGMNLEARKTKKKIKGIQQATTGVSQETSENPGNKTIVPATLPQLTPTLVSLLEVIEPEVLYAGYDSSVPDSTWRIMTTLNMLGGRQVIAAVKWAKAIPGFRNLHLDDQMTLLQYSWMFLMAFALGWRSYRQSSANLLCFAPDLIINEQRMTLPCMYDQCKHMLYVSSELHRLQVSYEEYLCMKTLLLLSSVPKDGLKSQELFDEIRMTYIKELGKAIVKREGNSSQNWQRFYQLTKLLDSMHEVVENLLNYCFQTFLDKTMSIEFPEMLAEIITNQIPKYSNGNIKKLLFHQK
Tumor necrosis factor (Homo sapiens), sequence (P01375 whole entry, looked up): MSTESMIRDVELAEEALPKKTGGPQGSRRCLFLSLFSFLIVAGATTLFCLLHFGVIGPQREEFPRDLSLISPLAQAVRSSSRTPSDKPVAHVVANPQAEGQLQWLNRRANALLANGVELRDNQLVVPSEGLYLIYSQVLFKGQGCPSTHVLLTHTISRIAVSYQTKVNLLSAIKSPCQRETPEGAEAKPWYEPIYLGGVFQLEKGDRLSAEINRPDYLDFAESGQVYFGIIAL
Peroxisome proliferator-activated receptor gamma (Homo sapiens), sequence (P37231 whole entry, looked up): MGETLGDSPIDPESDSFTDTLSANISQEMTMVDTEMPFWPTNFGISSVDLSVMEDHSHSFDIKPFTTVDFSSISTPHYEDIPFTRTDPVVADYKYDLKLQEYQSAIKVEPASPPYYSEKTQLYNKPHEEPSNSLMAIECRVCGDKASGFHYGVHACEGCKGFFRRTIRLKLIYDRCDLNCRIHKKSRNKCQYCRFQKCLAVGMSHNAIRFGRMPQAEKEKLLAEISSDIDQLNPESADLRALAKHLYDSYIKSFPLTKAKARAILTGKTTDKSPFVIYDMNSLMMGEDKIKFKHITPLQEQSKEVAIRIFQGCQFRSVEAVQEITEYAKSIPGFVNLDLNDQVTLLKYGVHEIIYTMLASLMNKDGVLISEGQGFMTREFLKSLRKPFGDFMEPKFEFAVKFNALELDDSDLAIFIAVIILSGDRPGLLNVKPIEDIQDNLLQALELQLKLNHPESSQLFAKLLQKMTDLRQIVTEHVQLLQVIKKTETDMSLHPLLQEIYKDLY
Nuclear receptor ROR-gamma (Homo sapiens), sequence (P51449 whole entry, looked up): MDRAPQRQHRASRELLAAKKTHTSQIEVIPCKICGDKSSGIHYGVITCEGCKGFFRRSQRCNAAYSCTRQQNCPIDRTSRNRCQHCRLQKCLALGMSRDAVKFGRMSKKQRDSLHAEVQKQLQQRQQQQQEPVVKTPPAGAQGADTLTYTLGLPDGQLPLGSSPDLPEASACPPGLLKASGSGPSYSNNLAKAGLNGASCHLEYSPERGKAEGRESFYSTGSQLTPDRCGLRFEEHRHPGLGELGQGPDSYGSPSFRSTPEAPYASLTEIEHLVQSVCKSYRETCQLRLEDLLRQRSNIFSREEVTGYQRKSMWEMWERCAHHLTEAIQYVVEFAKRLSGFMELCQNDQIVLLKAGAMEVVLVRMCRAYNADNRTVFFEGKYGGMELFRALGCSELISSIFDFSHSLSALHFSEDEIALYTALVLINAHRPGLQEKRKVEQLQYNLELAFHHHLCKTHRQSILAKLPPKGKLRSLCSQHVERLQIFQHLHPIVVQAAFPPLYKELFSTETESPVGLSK
Bile acid receptor (Homo sapiens), sequence (Q96RI1 whole entry, looked up): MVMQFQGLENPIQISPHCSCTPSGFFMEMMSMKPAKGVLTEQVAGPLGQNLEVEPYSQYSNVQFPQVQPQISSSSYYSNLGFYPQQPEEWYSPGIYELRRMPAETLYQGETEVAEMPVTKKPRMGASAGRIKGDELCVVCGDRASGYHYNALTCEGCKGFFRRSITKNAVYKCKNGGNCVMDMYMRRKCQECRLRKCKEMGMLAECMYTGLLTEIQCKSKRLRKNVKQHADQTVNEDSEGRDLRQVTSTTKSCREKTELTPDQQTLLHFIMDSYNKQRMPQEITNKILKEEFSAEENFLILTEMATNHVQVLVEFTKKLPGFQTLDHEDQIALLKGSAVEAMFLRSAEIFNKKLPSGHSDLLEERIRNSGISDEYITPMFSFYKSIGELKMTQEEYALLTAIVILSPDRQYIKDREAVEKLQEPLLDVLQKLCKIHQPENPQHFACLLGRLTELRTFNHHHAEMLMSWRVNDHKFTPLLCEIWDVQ
Estrogen receptor (Homo sapiens), sequence (P03372 whole entry, looked up): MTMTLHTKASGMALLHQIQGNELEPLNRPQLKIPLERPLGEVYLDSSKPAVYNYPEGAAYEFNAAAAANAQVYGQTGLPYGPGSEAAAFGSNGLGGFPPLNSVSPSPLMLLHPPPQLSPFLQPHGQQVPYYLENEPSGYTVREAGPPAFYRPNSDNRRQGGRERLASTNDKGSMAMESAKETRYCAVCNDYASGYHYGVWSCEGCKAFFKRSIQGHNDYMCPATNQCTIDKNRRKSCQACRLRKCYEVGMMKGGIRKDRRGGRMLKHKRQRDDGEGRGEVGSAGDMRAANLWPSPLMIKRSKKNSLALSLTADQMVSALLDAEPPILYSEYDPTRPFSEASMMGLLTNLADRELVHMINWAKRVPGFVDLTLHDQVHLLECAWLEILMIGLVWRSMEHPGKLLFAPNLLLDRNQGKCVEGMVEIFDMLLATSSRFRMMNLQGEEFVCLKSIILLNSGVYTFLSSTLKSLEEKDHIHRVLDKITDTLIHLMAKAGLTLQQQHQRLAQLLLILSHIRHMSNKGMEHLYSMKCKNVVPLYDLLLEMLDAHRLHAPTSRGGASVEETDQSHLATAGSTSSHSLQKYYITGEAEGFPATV

As for `c1ccc2c(c1)CCNC2`, the Potency in [1] and in assay [2] was > 92 µM (inactive) each time. Also, the Potency result in assay [3], in assay [4], in assay [7], in assay [9], in assay [11] and in [13] was “inactive” throughout. For the same compound, the max response in assay [5] was 5.94%. Besides, the outcome in assay [6], in [8] and in assay [12] was inactive. The activation in assay [10] was 0.526% (inactive).
With `C/C=C/CC#N`, the Potency in [1] is > 92 µM (inactive). The Potency entry in assay [14], in assay [15], in assay [3], in [4], in assay [16] and in [11] was “inactive” throughout. Further, in [13], the Potency entry is “inactive”. Besides, the activation in [17] is -1.31% (inactive); in [10] it was 1.19% (inactive). For the same compound, the max response in assay [5] is -4.54%. The outcome in assay [18], in assay [6] and in assay [12] was inactive.
For `C=CC#N`, the Potency in assay [1] and in assay [2] was > 92 µM (inactive) throughout. Also, the Potency result in assay [3], in [4], in [7], in assay [9], in [11] and in assay [13] was “inactive” each time. For the same compound, the activation was -6.69% (inactive) in [19] and -0.054% (inactive) in [10]. Moreover, the outcome in [6] and in assay [8] was inactive.
Turning to `Clc1cccc(Cl)c1Cl`, the Potency in assay [1] and in assay [2] was > 92 µM (inactive) throughout. In addition, the Potency result in [15], in [3], in [4], in assay [7], in assay [9] and in assay [11] was “inactive” each time. Besides, the Potency result in [13] is “inactive”. Moreover, the activation in [19] is -0.532% (inactive); in [10], -0.304% (inactive) and 0.362% (inactive). For the same compound, the result in assay [20], in assay [18], in assay [6], in assay [8] and in [12] was inactive. For the same compound, the max response in [5] is -24.3%.
For the compound `CC(C)(Cl)[N+](=O)[O-]`, the Potency in [1] and in assay [2] was > 92 µM (inactive) each time. For the same compound, the Potency result in [15], in assay [3], in assay [4], in assay [7], in assay [9] and in assay [11] was “inactive” in each case. Moreover, the activation in assay [17] is 0.224% (inactive); in assay [19], -3.18% (inactive); in assay [10] it was -0.598% (inactive). For the same compound, the outcome in assay [6], in assay [8] and in assay [12] was inactive.
For the compound `CC(C)(C)c1ccccc1O`, the Potency in [1] is > 92 µM (inactive). In addition, the Potency result in [14], in assay [15], in [7] and in assay [13] was “inactive” in each case. Besides, the activation in [19] was 2.08% (inactive) and 7.02% (inactive); in assay [10], -0.0104% (inactive) and -1.11% (inactive). Further, the result in assay [20], in [18], in [6], in assay [8] and in assay [12] was inactive. In addition, in assay [5], the max response is 11% and 14.4%.
With `CSSC`, the Potency in assay [1] and in [2] was > 92 µM (inactive) in each case. Further, the Potency entry in assay [15], in assay [9] and in [13] was “inactive” each time. In addition, the outcome in assay [8] and in assay [12] was inactive.
In the case of `O=C(O)c1cc(Cl)ccc1Cl`, in [1], the Potency was > 92 µM (inactive). In addition, the Potency result in [14], in [15], in [3], in [4], in [9] and in [11] was “inactive” in each case. Moreover, in assay [13], the Potency result is “inactive”. Also, the results for the activation in assay [17] and in assay [19] were -1.21% (inactive) and -4.37% (inactive), respectively. In addition, the result in assay [20], in assay [18], in assay [8] and in [12] was inactive. Moreover, the max response in [5] amounted to 35.4%.

Values taken from PubChem BioAssay (NCATS).
